Screens (PubChem BioAssay)
An excerpt weighted towards active compounds, which were near 12% of everything screened.
OTUD3 block: inhibitors of human OTUD3 deubiquitinase. OTU domain-containing protein 3 (Homo sapiens), Q5T2D3. purified OTUD3, Ub-rhodamine fluorescence, 2 h. inhibition, % at 25 µM. 47,000 compounds, 0.7% hits. AID 1645858, 2021
USP28 inh: inhibitors of human USP28 deubiquitinase; purified USP28, Ub-rhodamine cleavage fluorescence, 30 min; inhibition, % at 25 µM; Ubiquitin carboxyl-terminal hydrolase 28 (Homo sapiens), Q96RU2; 47,000 compounds, 3% hits
USP30 inh: inhibitors of human USP30 deubiquitinase; inhibition, % at 25 µM; 47,000 compounds, 5.3% hits; Ubiquitin carboxyl-terminal hydrolase 30 (Homo sapiens), Q70CQ3; purified USP30, Ub-rhodamine cleavage fluorescence
Target sequence (Q70CQ3 whole entry, looked up): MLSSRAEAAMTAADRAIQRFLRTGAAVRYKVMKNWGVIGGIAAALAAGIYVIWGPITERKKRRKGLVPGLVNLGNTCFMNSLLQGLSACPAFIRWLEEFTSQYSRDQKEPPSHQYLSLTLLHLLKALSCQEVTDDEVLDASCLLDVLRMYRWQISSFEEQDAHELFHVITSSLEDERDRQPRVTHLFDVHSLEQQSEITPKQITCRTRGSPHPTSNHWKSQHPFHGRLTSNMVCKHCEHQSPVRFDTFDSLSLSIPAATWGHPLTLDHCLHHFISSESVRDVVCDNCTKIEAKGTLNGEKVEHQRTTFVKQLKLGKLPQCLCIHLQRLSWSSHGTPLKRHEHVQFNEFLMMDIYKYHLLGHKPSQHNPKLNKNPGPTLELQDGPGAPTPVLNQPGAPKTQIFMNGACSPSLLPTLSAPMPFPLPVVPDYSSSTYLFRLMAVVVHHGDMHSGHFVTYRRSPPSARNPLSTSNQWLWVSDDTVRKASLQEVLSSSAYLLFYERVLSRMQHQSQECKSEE
USP17 block: inhibitors of human USP17 deubiquitinase | purified USP17, Ub-rhodamine cleavage fluorescence, 3 h | inhibition, % at 50 µM | 47,000 compounds, 6.5% hits | AID 1645855, 2021
A number is an active result; - = inactive; . = no result shown. Cut-off read from the data, not from the text of the source: active = inhibition above about 30%; inactive = the rest.

SMILES | OTUD3 block | USP28 inh | USP30 inh | USP17 block
CCCCNc1ncnc2c1sc1nc(CCCC)c3c(c12)CC(C)(C)OC3 | - | - | - | 45
Cc1ccc(-n2nc(C(=O)NCc3ccccn3)cc2-c2cccnc2)cc1 | - | - | - | -
CCOC(=O)c1cccc(NC(=O)Cc2cccc3ccccc23)c1 | - | - | - | -
c1ccc2c(c1)c(NCc1ccc3c(c1)OCO3)nn1cnnc21 | - | - | - | 41
COc1cccc2c(C)nc(NC3=NCN(CCc4ccccc4)CN3)nc12 | - | - | 33.4 | -
Cc1noc(-c2cnc(N(C)C)nc2-c2ccc(CNC(=O)c3cccnc3)cc2)c1C | - | - | - | -
COc1ccc(CN(C)Cc2cc(=O)c3cc(C)ccc3[nH]2)cc1OC | - | - | - | -
O=C(O)CN1CCC2(CCC1=O)CNC(=O)c1ccccc1O2 (stereo not drawn) | - | - | - | -
COc1ccc(CNC(=O)CN(C(=O)CCC(=O)Nc2ccccn2)c2ccc(OC)cc2)cc1 | - | - | - | -
Cc1cc(=O)n(CC(=O)Nc2ccccc2F)c(N2CCCCC2)n1 | - | - | - | -
CCC(=O)Nc1ccccc1-c1nc2ccccc2n(CC(=O)Nc2cc(OC)ccc2OC)c1=O | - | 40 | 85 | 45
Cc1cc(N2CCCCC2)nc(N2CCN(C(=O)c3ccc4ccccc4c3)CC2)n1 | - | - | - | .
CC(Nc1ncnc2sccc12)c1ccccn1 (stereo not drawn) | - | - | - | -
O=C(NCc1ccc(F)cc1)c1cc(OCc2ccccc2)nc2ccccc12 | - | - | 31.3 | -
CCOc1ccc(S(=O)(=O)Nc2ccccc2Cc2ccccc2)cc1 | - | - | - | -
CCn1cnc2c1c(=O)n(CC(=O)NCc1ccccc1Cl)c(=O)n2Cc1ccccc1 | - | - | - | 55
COCCNC(=O)C1c2ccccc2C(=O)N(Cc2ccccc2)C12CCCC2 (stereo not drawn) | - | - | 32 | -
O=c1[nH]c(C2CCN(S(=O)(=O)c3ccc(S(=O)(=O)NC4CC4)cc3)CC2)nc2c1nnn2Cc1ccc(F)cc1 | - | - | 42.0 | .
Cc1cc(C(F)(F)F)c2c(N)c(C(=O)Nc3cccc(C(F)(F)F)c3)sc2n1 | - | - | - | -
CCCOc1ccccc1C1CC(=O)Nc2n[nH]c(C)c21 (stereo not drawn) | - | - | - | -
CC(NC(=O)C1CCN(S(C)(=O)=O)c2ccccc2O1)c1ccccc1 (stereo not drawn) | - | - | 33 | -
COc1ccc(CNC(=O)CN2C(=O)C(C)=C(c3ccc(C)cc3)S2(=O)=O)cc1 | - | 58 | - | -
Cc1oc(-c2[nH]ncc2C(=O)N(C)C)cc1S(=O)(=O)Nc1ccccc1 | - | - | 30 | -
Nc1c(C(=O)NCCc2ccccc2)nnn1-c1ccc(F)cc1 | - | - | - | 61
CC(C)CCN1C(=O)C2C(C(=O)Nc3ccc(F)cc3)C3(C)C=CC2(O3)C1C(=O)NC1CCCCC1 (stereo not drawn) | - | - | 36 | -
SMILES | OTUD3 block | USP28 inh | USP30 inh | USP17 block
CC(C)OCCCN1C(=O)C2C(C(=O)Nc3ccc(Oc4ccccc4)cc3)C3C=CC2(O3)C1C(=O)NC1CCCCC1 (stereo not drawn) | 33 | - | - | 51
CCN(c1ccccc1)S(=O)(=O)c1cc(C(=O)Nc2nc3ccc(OC)cc3s2)c(Cl)cc1Cl | - | - | - | -
O=C(Cn1c(=O)n(CC2CCC(C(=O)NCCc3ccccc3)CC2)c(=O)c2ccccc21)NCc1ccco1 (stereo not drawn) | - | - | - | -
Cc1cc(-c2ccc(S(=O)(=O)Nc3ccc(F)cc3Cl)s2)on1 | - | - | - | -
Cc1ccc(NC(=O)CC2C(=O)Nc3nc(-c4ccccc4)nn32)cc1 (stereo not drawn) | - | - | - | 45
COCCCNC(=O)c1ccc(Cn2c(=O)c3ccccc3n(CC(=O)Nc3ccc(OC)cc3)c2=O)cc1 | - | - | - | 67
O=C(O)CCc1nc2cc(C(F)(F)F)ccc2n(Cc2ccccc2)c1=O | - | - | - | 41
O=S(=O)(c1ccc(Cl)cc1)N1CCN(Cc2nnnn2-c2ccc(F)cc2)CC1 | - | - | - | -
CC(=O)N1CCCC(c2cncc(N3CC4(CCCCC4)OC3=O)n2)C1 (stereo not drawn) | - | - | - | -
O=C(NC1CCCCCC1)c1cccc(S(=O)(=O)Nc2cc(C(F)(F)F)ccc2Cl)c1 | - | - | 31 | 33
Cc1cccc(OCCCn2c(CN(C)C(=O)c3ccco3)nc3ccccc32)c1 | - | - | - | -
O=C(Cn1cc(C(=O)C(F)(F)F)c2cc(Br)ccc21)N1CCc2ccccc21 | - | - | - | 40
Cc1cccc(NC(=O)c2noc3c2CCCC3)n1 | - | . | . | -
CCc1noc(-c2ccc(-n3cnc(C(=O)N4CCc5ccccc5C4)c3)nc2)n1 | - | - | - | -
CN(C(=O)C1(c2ccc(Cl)cc2)CC1)c1nc2c(s1)CCc1occc1-2 | - | - | - | -
O=C(CNC1CCCc2ccccc21)Nc1cc(S(=O)(=O)N2CCOCC2)ccc1Cl (stereo not drawn) | - | - | - | -
Cc1cccc(CSc2nc3nc4c(cn3n2)C(=O)CC(C)(C)C4)c1 | - | - | 35 | -
COc1cccc(S(=O)(=O)N2CCCn3nnc(COCC4CC4)c3C2)c1 | - | - | - | -
COc1ccc(NC(=O)Cn2cnc3scc(-c4ccc(OC)cc4)c3c2=O)cc1 | - | - | - | 44.7
O=C(Cn1cc(C(=O)c2ccc(F)cc2)c(=O)c2ccccc21)Nc1ccc2c(c1)OCO2 | - | - | 42.4 | -
COc1ccccc1C1CC(c2ccc(C)cc2)N(C(=O)C2CC2)c2ncnn21 (stereo not drawn) | - | - | - | -
O=C(Cn1cc(S(=O)(=O)Cc2ccccc2Cl)c2ccccc21)N1CCCC1 | - | - | - | -
O=C(Oc1cc(O)cc2c1C[C@@H](OC(=O)c1cc(O)c(O)c(O)c1)[C@@H](c1cc(O)c(O)c(O)c1)O2)c1cc(O)c(O)c(O)c1 | 73 | 78 | - | 77
O=C(CSc1nc2ccccc2n1S(=O)(=O)c1ccc(Br)cc1)Nc1ccc(Br)cc1F | - | - | - | 34
O=C1COC2(CCN(C(=O)N3CCCC3)CC2)CN1Cc1ccccc1 | - | - | 33.6 | -
SMILES | OTUD3 block | USP28 inh | USP30 inh | USP17 block
O=C(COC(=O)c1cc2ccccc2oc1=O)Nc1ncccn1 | - | - | - | -
COc1ccc(NC(=O)c2cc(-c3ccccc3)c(N3CCOCC3)s2)c(OC)c1 | - | - | - | -
CCn1c(Cn2cccn2)nc2cc(NC(=O)C3CCCCC3)ccc21 | - | 38 | - | -
O=C(CSc1nc2ccncc2[nH]1)Nc1ccc(Br)cc1F | - | - | - | 61
CC(C)Cc1nc2sc3c(NC4CCCCC4)ncnc3c2c2c1CCC2 | - | - | - | -
CC(Cc1ccco1)NC(=O)c1cccc(NC(=O)c2nnc(C3CC3)s2)c1 (stereo not drawn) | - | - | - | 31.3
COc1ccc(-n2c(SCC(=O)c3ccc(F)cc3)nnc2-c2cccnc2)cc1 | - | - | - | 71
CCC(=O)c1ccc(OCC(=O)Nc2ccc(C#N)cc2)cc1 | - | - | - | 46.8
Cc1ccc(N2CC[C@@H]3[C@@H]2CCN3C(=O)NC(C)C)nn1 | - | - | - | -
NC(=O)CN1CCC(Nc2ncnc3scc(-c4ccccc4)c23)CC1 | - | . | . | -
